Data from PMC11006913.

Columns and labels:
Experiment in all cases: PBM; 200 nM protein, PBS
Details in all cases: dsDNA, one strand shown
ALX1 [1] = biological target: ALX1 (Homo sapiens, UniProt Q15699 118-204, L144V)
ALX1 [2] = biological target: ALX1 (Homo sapiens, UniProt Q15699 118-204, L144R)
ALX1 [3] = biological target: ALX1 (Homo sapiens, UniProt Q15699 118-204)
ALX3 [4] = biological target: ALX3 (Homo sapiens, UniProt O95076 139-225, N203Q)
HOXD13 [5] = biological target: HOXD13 (Homo sapiens, UniProt P35453 263-343, T313R)
HOXD13 [6] = biological target: HOXD13 (Homo sapiens, UniProt P35453 263-343)
ALX3 [7] = biological target: ALX3 (Homo sapiens, UniProt O95076 139-225)
ALX3 [8] = biological target: ALX3 (Homo sapiens, UniProt O95076 139-225, L168Q)
HOXD13 [9] = biological target: HOXD13 (Homo sapiens, UniProt P35453 263-343, T313A)
ALX3 [10] = biological target: ALX3 (Homo sapiens, UniProt O95076 139-225, L168V)
ALX3 [11] = biological target: ALX3 (Homo sapiens, UniProt O95076 139-225, N203S)
Sequence of ALX3 (Homo sapiens, UniProt O95076 139-225, N203S) (O95076 139-225 N203S): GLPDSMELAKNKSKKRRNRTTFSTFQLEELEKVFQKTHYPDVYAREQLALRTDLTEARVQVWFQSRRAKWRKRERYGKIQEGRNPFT

Sequence of ALX1 (Homo sapiens, UniProt Q15699 118-204, L144R) (Q15699 118-204 L144R): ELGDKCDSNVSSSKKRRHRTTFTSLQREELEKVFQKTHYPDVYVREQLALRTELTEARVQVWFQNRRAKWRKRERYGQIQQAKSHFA
Sequence of ALX1 (Homo sapiens, UniProt Q15699 118-204) (Q15699 118-204): as the sequence (Q15699 118-204 L144R) above, with R27L counted along it
Sequence of ALX1 (Homo sapiens, UniProt Q15699 118-204, L144V) (Q15699 118-204 L144V): as the sequence (Q15699 118-204 L144R) above, with R27V counted along it
Sequence of ALX3 (Homo sapiens, UniProt O95076 139-225, N203Q) (O95076 139-225 N203Q): as the sequence (O95076 139-225 N203S) above, with S65Q counted along it
Sequence of HOXD13 (Homo sapiens, UniProt P35453 263-343, T313A) (P35453 263-343 T313A): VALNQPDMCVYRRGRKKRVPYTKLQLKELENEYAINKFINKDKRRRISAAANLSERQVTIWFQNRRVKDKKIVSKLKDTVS
Sequence of HOXD13 (Homo sapiens, UniProt P35453 263-343) (P35453 263-343): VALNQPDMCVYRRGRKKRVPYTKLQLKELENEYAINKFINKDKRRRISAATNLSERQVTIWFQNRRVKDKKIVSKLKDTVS
Sequence of ALX3 (Homo sapiens, UniProt O95076 139-225) (O95076 139-225): as the sequence (O95076 139-225 N203S) above, with S65N counted along it
Sequence of ALX3 (Homo sapiens, UniProt O95076 139-225, L168Q) (O95076 139-225 L168Q): as the sequence (O95076 139-225 N203S) above, with L30Q, S65N counted along it
Sequence of ALX3 (Homo sapiens, UniProt O95076 139-225, L168V) (O95076 139-225 L168V): as the sequence (O95076 139-225 N203S) above, with L30V, S65N counted along it
Sequence of HOXD13 (Homo sapiens, UniProt P35453 263-343, T313R) (P35453 263-343 T313R): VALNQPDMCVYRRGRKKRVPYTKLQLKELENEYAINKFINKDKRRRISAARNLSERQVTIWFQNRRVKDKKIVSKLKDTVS

Sequence: GACTCCCC
- binding signal (ALX1 [1]): 6.43 upbm affinity estimate (log intensity, higher = more binding, comparable within an allelic series)
- binding signal (ALX1 [2]): 6.48 upbm affinity estimate (log intensity, higher = more binding, comparable within an allelic series)
- binding signal (ALX1 [3]): 6.25 upbm affinity estimate (log intensity, higher = more binding, comparable within an allelic series)

Sequence: CCTCAATC
- binding signal (ALX1 [1]): 7.8 upbm affinity estimate (log intensity, higher = more binding, comparable within an allelic series)
- binding signal (ALX1 [2]): 7.78 upbm affinity estimate (log intensity, higher = more binding, comparable within an allelic series)
- binding signal (ALX1 [3]): 7.96 upbm affinity estimate (log intensity, higher = more binding, comparable within an allelic series)

Sequence: GGCTAGGA
- binding signal (ALX1 [1]): 6.64 upbm affinity estimate (log intensity, higher = more binding, comparable within an allelic series)
- binding signal (ALX1 [2]): 6.63 upbm affinity estimate (log intensity, higher = more binding, comparable within an allelic series)
- binding signal (ALX1 [3]): 6.34 upbm affinity estimate (log intensity, higher = more binding, comparable within an allelic series)

Sequence: AGCCACAG
- binding signal (ALX1 [1]): 6.62 upbm affinity estimate (log intensity, higher = more binding, comparable within an allelic series)
- binding signal (ALX1 [2]): 6.52 upbm affinity estimate (log intensity, higher = more binding, comparable within an allelic series)
- binding signal (ALX1 [3]): 6.67 upbm affinity estimate (log intensity, higher = more binding, comparable within an allelic series)

Sequence: ATTTAGTA
- binding signal (ALX1 [1]): 9.39 upbm affinity estimate (log intensity, higher = more binding, comparable within an allelic series)
- binding signal (ALX1 [2]): 9.22 upbm affinity estimate (log intensity, higher = more binding, comparable within an allelic series)
- binding signal (ALX1 [3]): 9.79 upbm affinity estimate (log intensity, higher = more binding, comparable within an allelic series)

Sequence: CCCCCCCC
- binding signal (ALX1 [1]): 6.17 upbm affinity estimate (log intensity, higher = more binding, comparable within an allelic series)
- binding signal (ALX1 [2]): 6 upbm affinity estimate (log intensity, higher = more binding, comparable within an allelic series)
- binding signal (ALX1 [3]): 6.16 upbm affinity estimate (log intensity, higher = more binding, comparable within an allelic series)

Sequence: ACATTTAG
- binding signal (ALX1 [1]): 8.38 upbm affinity estimate (log intensity, higher = more binding, comparable within an allelic series)
- binding signal (ALX1 [2]): 8.16 upbm affinity estimate (log intensity, higher = more binding, comparable within an allelic series)
- binding signal (ALX1 [3]): 8.56 upbm affinity estimate (log intensity, higher = more binding, comparable within an allelic series)

Sequence: GGACGGCC
- binding signal (ALX1 [1]): 6.43 upbm affinity estimate (log intensity, higher = more binding, comparable within an allelic series)
- binding signal (ALX1 [2]): 6.53 upbm affinity estimate (log intensity, higher = more binding, comparable within an allelic series)
- binding signal (ALX1 [3]): 6.53 upbm affinity estimate (log intensity, higher = more binding, comparable within an allelic series)

Sequence: CCACAGGG
- binding signal (ALX3 [4]): 7.75 upbm affinity estimate (log intensity, higher = more binding, comparable within an allelic series)
- binding signal (HOXD13 [5]): 9.71 upbm affinity estimate (log intensity, higher = more binding, comparable within an allelic series)
- binding signal (HOXD13 [6]): 9.49 upbm affinity estimate (log intensity, higher = more binding, comparable within an allelic series)
- binding signal (ALX3 [7]): 7.62 upbm affinity estimate (log intensity, higher = more binding, comparable within an allelic series)
- binding signal (ALX3 [8]): 7.81 upbm affinity estimate (log intensity, higher = more binding, comparable within an allelic series)
- binding signal (HOXD13 [9]): 9.58 upbm affinity estimate (log intensity, higher = more binding, comparable within an allelic series)
- binding signal (ALX3 [10]): 7.81 upbm affinity estimate (log intensity, higher = more binding, comparable within an allelic series)
- binding signal (ALX3 [11]): 7.73 upbm affinity estimate (log intensity, higher = more binding, comparable within an allelic series)

Sequence: CGCCTTCC
- binding signal (ALX1 [1]): 6.24 upbm affinity estimate (log intensity, higher = more binding, comparable within an allelic series)
- binding signal (ALX1 [2]): 6.38 upbm affinity estimate (log intensity, higher = more binding, comparable within an allelic series)
- binding signal (ALX1 [3]): 6.08 upbm affinity estimate (log intensity, higher = more binding, comparable within an allelic series)

Sequence: GGACCCAC
- binding signal (ALX1 [1]): 6.45 upbm affinity estimate (log intensity, higher = more binding, comparable within an allelic series)
- binding signal (ALX1 [2]): 6.3 upbm affinity estimate (log intensity, higher = more binding, comparable within an allelic series)
- binding signal (ALX1 [3]): 6.26 upbm affinity estimate (log intensity, higher = more binding, comparable within an allelic series)

Sequence: GAGGAGCC
- binding signal (ALX1 [1]): 6.5 upbm affinity estimate (log intensity, higher = more binding, comparable within an allelic series)
- binding signal (ALX1 [2]): 6.54 upbm affinity estimate (log intensity, higher = more binding, comparable within an allelic series)
- binding signal (ALX1 [3]): 6.27 upbm affinity estimate (log intensity, higher = more binding, comparable within an allelic series)

Sequence: TATAATAA
- binding signal (ALX3 [4]): 8.61 upbm affinity estimate (log intensity, higher = more binding, comparable within an allelic series)

Sequence: ATTTATCG
- binding signal (ALX1 [1]): 8.96 upbm affinity estimate (log intensity, higher = more binding, comparable within an allelic series)
- binding signal (ALX1 [2]): 8.71 upbm affinity estimate (log intensity, higher = more binding, comparable within an allelic series)
- binding signal (ALX1 [3]): 9.21 upbm affinity estimate (log intensity, higher = more binding, comparable within an allelic series)

Sequence: ACGATTAC
- binding signal (ALX1 [1]): 8.4 upbm affinity estimate (log intensity, higher = more binding, comparable within an allelic series)
- binding signal (ALX1 [2]): 8.26 upbm affinity estimate (log intensity, higher = more binding, comparable within an allelic series)
- binding signal (ALX1 [3]): 8.62 upbm affinity estimate (log intensity, higher = more binding, comparable within an allelic series)

Sequence: AATCCACA
- binding signal (ALX1 [1]): 8.17 upbm affinity estimate (log intensity, higher = more binding, comparable within an allelic series)
- binding signal (ALX1 [3]): 8.4 upbm affinity estimate (log intensity, higher = more binding, comparable within an allelic series)

Sequence: CACAGAGC
- binding signal (ALX1 [1]): 6.53 upbm affinity estimate (log intensity, higher = more binding, comparable within an allelic series)
- binding signal (ALX1 [2]): 6.53 upbm affinity estimate (log intensity, higher = more binding, comparable within an allelic series)
- binding signal (ALX1 [3]): 6.59 upbm affinity estimate (log intensity, higher = more binding, comparable within an allelic series)

Sequence: CAATATTC
- binding signal (ALX1 [1]): 8.3 upbm affinity estimate (log intensity, higher = more binding, comparable within an allelic series)
- binding signal (ALX1 [2]): 8.42 upbm affinity estimate (log intensity, higher = more binding, comparable within an allelic series)
- binding signal (ALX1 [3]): 8.48 upbm affinity estimate (log intensity, higher = more binding, comparable within an allelic series)
